The other results are listed elsewhere or left out. A call without a number means that no potency is given here. Results filed as inconclusive are left out. Activity calls are given as the source filed them. Calls come from the whole dose curve; as a rule, active = well fitted inhibition curve with a large enough effect; inconclusive = small, poorly fitted or top-dose-only effect; inactive = flat fitted curve, though single readings scatter.
Tested on: NanoLuc luciferase (engineered Oplophorus gracilirostris luciferase)
Assay: Biochemical coelenterazine-based NLuc counterscreen for small molecule modulators of PMP22 gene expression - Km assay (AID 1508639)
Details: secreted NLuc enzyme, coelenterazine luminescence, Km conditions; series mostly up to 57.5 µM
From the text: Assay Provider: Jim Inglese Ph.D. National Center for Advancing Translational Science, National Institutes of Health, Rockville, MD CMT is a heterogeneous group of neurological disorders that affect approximately 1 in 2,500 people. In particular, the most common form of CMT, CMT1A is genetically linked to the duplication of the PMP22 gene which leads to Schwann cell overexpression, thus manifesting itself as a typical case of dose-sensitive diseases. To identify small molecule compounds that can mediate the expression of PMP22 we developed a phenotypic assay screening strategy by utilizing genome editing techniques to construct Schwann cell lines containing novel reporter technology to monitor the transcriptional or translational regulation of PMP22. For high sensitivity we use a bioluminescent reporter system embedded in the 3' UTR of the PMP22 gene (S16(c9) Pmp22-F2sN) to identify compounds that inhibit gene expression. […] We can further discriminate the effect of all transcriptionally active molecules on PMP22 translation or stability with an assay that incorporates a short NLuc peptide (HiBiT) at the C-terminus of expressed PMP22 (S16(f8) PMP22-HiBiT) allowing alpha complementation and luminescence detection of membrane-associated PMP22 protein. These assays were screened against the NCATS Sytravon Library Collection. Miniaturization of these assays to 1536-well plate format for quantitative high throughput screening (qHTS) yielded rich data sets immediately from the qHTS assay (S16(c9) Pmp22-F2sN), when compared with data from a cell viability assay (Cell TiterGlo) to identify compounds that decreased the output signals through cellular toxicity to streamline the selection process of actives for subsequent characterization using the HiBiT assay (S16(f8) PMP22-HiBiT).
Biochemical Coelenterazine-based solution NLuc assay (Km assay) PROTOCOL TABLE (format as described by Inglese J, Shamu CE and Guy RK. 2007) SEQUENCE No. (e.g., 1, 2, 3, etc.); PARAMETER (e.g., Cells, Incubation, Reagent, etc.); VALUE and DESCRIPTION. 1. Reagent. Add 2 uL substrate per well into Greiner 1536-well white/solid bottom high base, medium binding plates. 2. Compounds. Library compounds and controls added at 23nL per well, transferred by Pin Tool. 3. Incubation. Incubate plates 5 min at ambient temperature. 4. Reagent. Add 2uL NLuc enzyme solution per well of Greiner 1536-well plates. 5. Incubation. Incubate plates at room temperature for 10 min., protect from light. 6. Detector. FLuc luminescence measured using CCD-based camera (Viewlux). NOTES (numbers refer to Sequence numbers above; values are from representative experiments) 1. Freshly prepared 15 uM Coelenterazine, 0.3M Sodium Ascorbate, 0.005M NaCl and 0.1% TritonX in PBS pH7.4, filtered through […]. 4. Enzyme was obtained by filtering media of S16 cells expressing secreted NLuc (Inglese et al. 2014) grown to 80-90% confluency in DMEM High Glucose, No Phenol Red media + 10% heat inactivated FBS + 1% Pen/Strep supplemented media6. Luminescence Read (Fluc): Clear filter; Exposure = 10 sec, Gain = High, Speed = Slow, Binning = 2X 6. Luminescence Read (Nluc): Clear filter; Exposure = 1 sec, Gain = High, Speed = Slow, Binning = 2X REFERENCES: 1. Inglese J, Shamu CE and Guy RK, Reporting data from high throughput screening of small molecule libraries, Nature Chemical Biology, 2007, 3(8): 438-441. doi.org/10.1038/nchembio0807-438 2. Yasgar A, Shinn P, Jadhav A, Auld DS, Michael S, Zheng W, Austin CP, Inglese J and Simeonov A, Compound Management for Quantitative High-Throughput Screening. J. Assoc. Lab. Auto., 2008, 13: 79-89. doi: 10.1016/j.jala.2007.12.004 3. Inglese, J., Dranchak, P., Moran, J. J., Jang, S. W., Srinivasan, R., Santiago, Y., Zhang, L., Guha, R., Martinez, N., MacArthur, R., Cost, G. J., and Svaren, J. (2014) Genome editing-enabled HTS assays expand drug target pathways for Charcot-Marie-tooth disease, ACS Chem Biol 9, 2594-2602.
Potency is the fitted concentration of half-maximal effect.

Row | SMILES | Potency
1 | CCCn1c(=N)c(C(=O)NCc2ccccc2)cc2c(=O)n3cccc(C)c3nc21 | inactive
2 | Cc1ccc(CCNC(=O)C2CCN(c3nnc(-n4cccc4CNc4ccc(C)cc4)s3)CC2)cc1 | inactive
3 | O=C(c1ccc2c(c1)N(Cc1ccc(F)cc1)C(=O)c1ccccc1S2(=O)=O)N1CCN(c2ccccn2)CC1 | 1.93 µM (active)
4 | CCOC(=O)c1c(C)[nH]c(CCC(=O)NCCCN2CCN(c3cccc(Cl)c3)CC2)c1C | inactive
5 | CCOC(=O)c1ccc(NC(=O)CSc2nc3c([nH]c4ccccc43)c(=O)n2C)cc1 | inactive
6 | CC(=O)N1CCCc2cc(S(=O)(=O)N3CCCC(C(=O)N4CCN(c5cccc(Cl)c5)CC4)C3)ccc21 (stereo unspecified) | inactive
7 | Cc1cc(OCC(=O)NCC2(N(C)C)CCCCC2)cc(C)c1Cl | inactive
8 | COc1ccccc1Nc1c2c(nc3ccc(NC(=O)/C=C/c4cc(OC)c(OC)c(OC)c4)cc13)CCCC2 | 1.93 µM (active)
9 | Cc1ccccc1CNC(=O)CSc1nnc(C)c2c(C)n(-c3ccccc3)nc12 | inactive
10 | O=C(c1ccc(C(F)(F)F)cc1)N1CCC(c2nc(-c3ccc(S(=O)(=O)N4CCCC4)cc3)no2)CC1 | inactive
11 | CCCCOc1ccc(CN2C(=O)C(=O)c3cc(Br)cc(C)c32)cc1OC | inactive
12 | COc1cccc(NC(=O)CSC2=Nc3ccccc3C3=NC(CC(=O)NC4CCCCC4)C(=O)N23)c1 (stereo unspecified) | inactive
13 | Cc1ccc(OCCSc2nc3ccc(NC(=O)COc4ccc(C)cc4)cc3s2)cc1 | inactive
14 | Cc1nnc(SCC(=O)NCc2ccccc2Cl)c2nn(-c3ccccc3)c(C)c12 | inactive
15 | CCOc1ccc(NC(=O)c2c(NC(=O)Cc3ccccc3)sc3c2CCC(C)C3)cc1 (stereo unspecified) | 17.2 µM (active)
16 | CCOC(=O)C1CCN(C(=O)CSc2c3c(nc4ccc(Cl)cc24)CCCC3)CC1 | inactive

Row | SMILES | Potency
17 | CCc1ccc(C2CC(=O)c3c([nH]c(C(=O)OCc4ccc(C)cc4)c3C)C2)cc1 (stereo unspecified) | inactive
18 | CCOC(=O)c1ccc(N2C(=O)c3n[nH]c(C)c3C2c2ccc(O)c(OC)c2)cc1 (stereo unspecified) | 19.3 µM (active)
19 | COc1ccc(-c2onc(C)c2C)cc1S(=O)(=O)NCC1CCN(Cc2cccc(F)c2)CC1 | inactive
20 | Cc1ccc(C)n1-c1nnc(N2CCC(C(=O)NCc3ccccc3Cl)CC2)s1 | inactive
21 | CCCn1c2ccccc2c2cnn(CC(=O)NCC3CCN(Cc4ccc(C)cc4)CC3)c(=O)c21 | inactive
22 | O=C(NCCCN1CCN(c2cccc(Cl)c2)CC1)c1nnc(Cc2ccc(F)cc2Cl)o1 | inactive
23 | CCC1CCCCN1CCCNC(=O)c1cc2c(Cl)nc3ccccc3c2s1 (stereo unspecified) | inactive
24 | Cc1cccc(Nc2cc(C)nc(-n3nc(C)cc3C)n2)c1 | 9.68 µM (active)
25 | COc1ccc(CCNC(=O)c2cc(=O)c3c(C)cc(C)cc3o2)cc1OC | 0.273 µM (active)
26 | CCCS(=O)(=O)c1ncc(Cl)c(C(=O)Nc2scc(-c3ccccc3)c2C(=O)OCC)n1 | inactive
27 | CCOC(=O)c1c(C)[nH]c(CCC(=O)NCCCN2CCN(c3cc(C)ccc3C)CC2)c1C | inactive
28 | CCOCCCNC(=O)c1c(NC(=O)c2nc(SC)ncc2Cl)sc2c1CCCC2 | inactive
29 | CCC1=Nc2cc(C(=O)NCCCOC(C)C)ccc2Sc2ccc(C)cc21 | inactive
30 | Cc1cc(F)ccc1NS(=O)(=O)c1ccc(-n2cccn2)cc1 | 13.7 µM (active)
31 | CC(C)(C)c1ccc(C(=O)NCC(c2ccco2)S(=O)(=O)c2ccc(F)cc2)cc1 (stereo unspecified) | inactive

— PubChem BioAssay (NCATS)
